Screening data as filed in PubChem BioAssay.
PD-1 reverse act = reversal of PD-1 mediated T-cell inhibition | activation, % (no concentration beside the values) | 29,000 tested, under 10 active | primary human CD4 T cells, PD-L1 beads, CellTiter-Glo 96 h; call rule not given here;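 further: 0% = median vehicle wells and 100% = positive control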
ROS inducer = raises reactive oxygen species in U2OS cancer cells; U2OS ROS induction, H2DCF-DA fluorescence; hit rate 2% among 46,000; ROS induction (% of piperlongumine), % at 10 µM; AID 624156; in the data active means ROS induction above about 79%, passing the limit was not always enough;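 further: 0% = DMSO vehicle median and 100% = reference compound median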
YB-1 expression = YB-1 expression inhibition. delta delta Cp (YB-1 minus CDIP) (no concentration beside the values). hit rate 0.37% among 30,000. U2OS, qRT-PCR YB-1 vs CDIP delta delta Cp, 16 h; active compounds read high; zero = DMSO, each unit about twofold;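 active means delta delta Cp rounded down to an integer at or above 3, about 3 SD of DMSO wells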;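 further: higher means less YB-1 transcript or more CDIP transcript relative to DMSO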
NOMO-1 viab = STK33 inhibitor candidate reducing NOMO-1 cell viability; NOMO-1 AML viability, CellTiter-Glo luminescence, 72 h; inhibition, % (test concentration not listed); hit rate 7.5% among 37,000; AID 2330; in the data active means inhibition above about 80%
The depositor's hits bear a star. Shown is part of a subset that was picked to be rich in hits.

C[C@H](CO)N1C[C@H](C)[C@@H](CN(C)S(=O)(=O)c2ccc(Cl)cc2)Oc2c(NC(=O)CCCCCC(=O)Nc3ccccc3N)cccc2C1=O was read as PD-1 reverse act 0, ROS inducer 25, YB-1 expression -0.41 and NOMO-1 viab 88*.
For Cc1coc(C)c1C(=O)CC1(O)C(=O)N(CCc2ccccc2)c2ccccc21 (configuration not stated) the results were PD-1 reverse act -3, ROS inducer -9 and NOMO-1 viab 23.
Screening COc1ccc(CN(C)C[C@H]2Oc3ccc(NC(=O)Nc4ccc(C(F)(F)F)cc4)cc3C(=O)N([C@H](C)CO)C[C@@H]2C)cc1 returned PD-1 reverse act -5, ROS inducer 19, YB-1 expression 0.1 and NOMO-1 viab 104*.
For C[C@H](CO)N1C[C@H](C)[C@@H](CN(C)Cc2ccc(Oc3ccccc3)cc2)Oc2ccc(NC(=O)Cc3cn(C)c4ccccc34)cc2C1=O the results were PD-1 reverse act -4, ROS inducer 113*, YB-1 expression 0.26 and NOMO-1 viab 41.
`CC(=O)Oc1ccc(C(=O)N2CCc3ccccc3C2)cc1` gave ROS inducer -12.
For CS(=O)(=O)N(CC(=O)Nc1ccc(Oc2ccccc2)cc1)c1cc(Cl)c(Cl)cc1Cl the results were PD-1 reverse act 0, ROS inducer 11 and NOMO-1 viab 118*.
For C=CCc1c(C)c(C#N)c2nc3ccccc3n2c1NCCc1ccc(OC)c(OC)c1 the results were ROS inducer 133*.
`C[C@H]1CN([C@@H](C)CO)C(=O)c2cccc(NS(=O)(=O)c3ccc(F)cc3)c2O[C@@H]1CN(C)Cc1ccc(Oc2ccccc2)cc1` gave PD-1 reverse act -3, ROS inducer 104*, YB-1 expression 0.1 and NOMO-1 viab 59.
CC(=O)c1c(C)oc2ccc(N(C(=O)c3ccc(C)cc3)S(=O)(=O)c3cccc4cccnc34)cc12 was read as NOMO-1 viab 10.
C[C@@H]1CN([C@H](C)CO)C(=O)c2cccc(NS(=O)(=O)c3ccc(F)cc3)c2O[C@@H]1CN(C)Cc1ccc(C(=O)Nc2ccccc2N)cc1 was read as PD-1 reverse act -2, ROS inducer 42, YB-1 expression 0.06 and NOMO-1 viab 127*.
Screening COc1cc2c(cc1O)C1Cc3ccc(O)c(OC)c3CN1CC2 (configuration not stated) returned PD-1 reverse act -2, ROS inducer -4, YB-1 expression 0.68 and NOMO-1 viab 6.
`C[C@H]1CN([C@@H](C)CO)C(=O)Cc2cc(NS(=O)(=O)c3ccc(Cl)cc3)ccc2O[C@H]1CN(C)Cc1ccccc1` gave PD-1 reverse act 0, ROS inducer 0, YB-1 expression 0.63 and NOMO-1 viab 101*.
C[C@@H]1CN([C@H](C)CO)C(=O)Cc2cc(NS(=O)(=O)c3ccc(F)cc3)ccc2O[C@@H]1CN(C)Cc1ccc(Oc2ccccc2)cc1 was read as PD-1 reverse act -2, ROS inducer 44, YB-1 expression -0.12 and NOMO-1 viab 115*.
Screening Cc1ccc(S(=O)(=O)Nc2ccc3c(c2)CC(=O)N([C@H](C)CO)C[C@@H](C)[C@@H](CN(C)S(=O)(=O)c2ccccc2)O3)cc1 returned PD-1 reverse act -2, ROS inducer -1, YB-1 expression -0.31 and NOMO-1 viab 17.
For C[C@H]1CN([C@@H](C)CO)C(=O)c2cccc(NC(=O)Nc3ccc4c(c3)OCO4)c2O[C@@H]1CN(C)Cc1ccc(C(=O)Nc2ccccc2N)cc1 the results were PD-1 reverse act -4, ROS inducer 123*, YB-1 expression -0.54 and NOMO-1 viab 127*.
For COc1ccc(OC(C)C(=O)Nc2ccncc2)cc1 (configuration not stated) the results were NOMO-1 viab 20.
Screening CC1OC(OC2C(O)C(C)OC(OCC3OC(OC4C(C)OC(Oc5cc(O)c6c(=O)c(O)c(-c7ccc(O)c(O)c7)oc6c5)C(O)C4O)C(O)C(O)C3OC(=O)/C=C/c3ccc(O)cc3)C2O)C(O)C(O)C1O (configuration not stated) returned PD-1 reverse act 2, ROS inducer -6, YB-1 expression -0.035 and NOMO-1 viab 8.
C[C@H](CO)N1C[C@H](C)[C@H](CN(C)Cc2ccc(Oc3ccccc3)cc2)Oc2ccc(NC(=O)CCC(F)(F)F)cc2C1=O was read as PD-1 reverse act -3, ROS inducer 0, YB-1 expression -0.35 and NOMO-1 viab 114*.
COc1ccc(S(=O)(=O)N(C)C[C@@H]2Oc3ccc(NC(=O)Nc4ccc(C(F)(F)F)cc4)cc3C(=O)N([C@@H](C)CO)C[C@H]2C)cc1 was read as PD-1 reverse act 0, ROS inducer 34, YB-1 expression 0.019 and NOMO-1 viab 48.
Screening COC(=O)c1cc(C)nc(Sc2ccccc2NC(=O)Nc2ccc(Cl)cc2)n1 returned PD-1 reverse act 2, ROS inducer 39, YB-1 expression 0.1 and NOMO-1 viab 109*.
C[C@H](CO)N1C[C@H](C)[C@@H](CN(C)Cc2ccc(C(F)(F)F)cc2)Oc2c(NC(=O)Nc3ccccc3)cccc2C1=O was read as ROS inducer 22, YB-1 expression 0.6 and NOMO-1 viab 93*.
For O=C1CC(c2ccccc2)Oc2ccc(Cl)cc21 (configuration not stated) the results were PD-1 reverse act -6, ROS inducer 14, YB-1 expression 0.02 and NOMO-1 viab 115*.
Screening C[C@@H]1CCCCO[C@@H](CN(C)S(C)(=O)=O)[C@@H](C)CN([C@H](C)CO)C(=O)c2cc(NC(=O)Cc3ccccc3)ccc2O1 returned PD-1 reverse act 2, ROS inducer 84*, YB-1 expression -0.36 and NOMO-1 viab 4.
For C[C@H]1CN([C@@H](C)CO)C(=O)c2cc(NC(=O)NC3CCCCC3)ccc2O[C@H]1CN(C)Cc1ccccc1 the results were PD-1 reverse act 3, ROS inducer -12, YB-1 expression -0.72 and NOMO-1 viab -6.
Screening Cc1nc2c(C(=O)NCc3ccc4c(c3)OCO4)cnn2c(C)c1Cc1c(F)cccc1Cl returned ROS inducer 12.
For C[C@H]1CN([C@@H](C)CO)C(=O)c2cc(NS(C)(=O)=O)ccc2O[C@H]1CN(C)S(=O)(=O)c1ccccc1 the results were ROS inducer -4, YB-1 expression 0.017 and NOMO-1 viab 9.
Screening COC(=O)c1ccc(NC(=O)CSc2nncc3ccccc23)cc1 returned PD-1 reverse act -3, ROS inducer 1 and NOMO-1 viab 15.
`O=C(Sc1ccc(Cl)cc1)c1ccco1` gave ROS inducer 19.
Screening COC(=O)c1cc(OC)c(OC)cc1NC(=O)COc1ccccc1 returned PD-1 reverse act -2, ROS inducer -1 and NOMO-1 viab 17.
Screening COc1ccc(C(=O)c2ccccc2)cc1 returned PD-1 reverse act -1, ROS inducer -14, YB-1 expression -0.076 and NOMO-1 viab -14.
COC(=O)c1cc(NC(=O)CN(c2cc(Cl)c(Cl)cc2Cl)S(C)(=O)=O)ccc1Cl was read as PD-1 reverse act -1, ROS inducer 38 and NOMO-1 viab 133*.
Screening C=CCNC(=O)[C@H]1[C@@H]2C(=O)O[C@@H](c3ccccc3)[C@@H](c3ccccc3)N2[C@@H](c2ccccc2OCCO)[C@]12C(=O)Nc1ccc(C#CCC(C(=O)OC)C(=O)OC)cc12 returned ROS inducer 185* and YB-1 expression -0.41.
`CCCn1c(NCCCO)nc2ccccc21` gave PD-1 reverse act 2, ROS inducer 0 and NOMO-1 viab -5.
